# From PubChem BioAssay (NCATS)
# Results filed as inconclusive are left out. A call without a number means that no potency is given here. Active and inactive are the calls of the source. Calls come from the whole dose curve; as a rule, active = well fitted cell-killing curve with a large enough effect; inconclusive = small, poorly fitted or top-dose-only effect; inactive = flat fitted curve, though single readings scatter.
# Assay: Quantitative highthroughput screen to assess conditional lethalithy of NOMO1 cells grown in RPMI1640 with dialyzed fetal bovine serum (RPMI+ds) (AID 1963877); note: nearly all actives have a fitted effect of over 30% in size
# Conditions: NOMO1 in RPMI+dialyzed FBS viability, ATP luminescence, 48 h; series mostly up to 45.8 µM
# From the text: Assay Provider: Jason Cantor Ph.D.
# Department of Biochemistry
# University of Wisconsin-Madison, Madison, WI, USA
# Chemical screening studies have identified drug sensitivities across hundreds of cancer cell lines but most putative therapeutics fail to translate. Discovery and development of drug candidates in models that more accurately reflect nutrient levels in human blood is a major challenge. Here we performed high-throughput screens in conventional versus Human Plasma-Like Medium (HPLM) to identify compounds that were "missed" when screening using the artificial culture condition. Sets of conditional anticancer compounds spanned phases of clinical development and included non-oncology drugs were assessed. […] We also traced conditional phenotypes for several chemotherapeutics to availability of HPLM-specific metabolites and confirmed others for compounds whose reported targets are encoded by nonessential genes. Our findings establish generalizable strategies for exploiting conditional lethality in HPLM to reveal therapeutic candidates and mechanisms of action in cancer cells.
# Described herein are the results of each viability screens against three cell lines: NOMO1 (an acute myeloid leukemia cell line); P12-Ichikawa (a T-cell acute lymphoblastic leukemia); and SEM (a B-cell ALL). Each assay was screened using 3 different cell culture media: homemade human plasma-Like medium with 10% dialyzed fetal bovine serum (HPLM+ds); RPMI1640 with 10% untreated FBS and 5mM glucose (RPMI+s); and RPMI1640 with 10% dialyzed fetal bovine serum and 5 mM glucose (RPMI+ds).
# PROTOCOL TABLE (as described by Inglese J, Shamu CE and Guy RK. 2007)
# SEQUENCE No. (e.g., 1, 2, 3, etc.); […] (e.g., Cells, Incubation, Reagent, etc.); VALUE and DESCRIPTION.
# 1; Cells; 5 uL; white, solid bottom 1536-well Greiner assay plate.
# 2; Compounds; 23 nL; Kalypsis pin tool (Wako USA) equipped with a 1536-well pin head to transfer to the assay plates.
# 3; Incubation; 48 hours; 37C incubation.
# 4; Reagent; 3 uL; CellTiter Glo (Promega).
# 5; Incubation; 5 min, room temperature
# 6; Detection; Luminescence, Viewlux PerkinElmer.
# NOTES (numbers refer to Sequence numbers above)
# 1. Briefly, 5 ul of cell reagent was dispensed using a Multidrop Combi Dispenser. The NOMO1 and SEM cells were plated at 500 cells/well and the P12-Ichikawa line at 1000 cells/well.
# 2. After seeding the cells, 23 nL of MIPE 4.1 library compounds (in DMSO) were added to each plate using a Kalypsys 1536 Pintool dispenser. Bortezomib at final concentration of […] and DMSO were added to each plate as positive and negative controls respectively. For each screen, MIPE 4.1 compounds were added over an eleven-point concentration range […] in 3-fold dilutions.
# 3. Each plate was covered with a stainless steel gasketed lid to prevent evaporation and incubated for 48 hour at 37C, 95% relative humidity, and 5% CO2.
# 4-5. Three microliter CellTilter-GloTM luminescent substrate mix (Promega) reagent was added to the assay plate and incubated at room temperature for 5 min.
# 6. The luminescence signal was measured using a ViewLux (PerkinElmer) multiplate reader with a 2 second exposure time per plate. Data for each compound were normalized as percent viability such that measurements for DMSO and the empty well controls in each plate were defined as 100% and 0%, respectively.
# Potency is the fitted concentration of half-maximal effect.
row,SMILES,Potency
1,Cc1c(N)nc([C@H](CC(N)=O)NC[C@@H](N)C(N)=O)nc1C(=O)N[C@H](C(=O)N[C@@H](C)[C@H](O)[C@@H](C)C(=O)N[C@@H](C(=O)NCCc1nc(-c2nc(C(=O)NCCC[S+](C)C)cs2)cs1)[C@@H](C)O)C(O[C@H]1O[C@H](CO)[C@H](O)[C@@H](O)[C@@H]1O[C@H]1O[C@H](CO)[C@@H](O)[C@H](OC(N)=O)[C@H]1O)c1cnc[nH]1 (stereo not given in full),2640 nM (active)
2,C[C@]12CC[C@H](O)CC1=CC[C@H]1[C@H]3CCC(=O)[C@@]3(C)CC[C@@H]12,inactive
3,CCc1c(C(=O)C(N)=O)c2c(OCC(=O)O)cccc2n1Cc1ccccc1,inactive
4,C[C@@H]1CC[C@H]2[C@@H](C)C(=O)O[C@@H]3O[C@@]4(C)CC[C@H]1[C@]32OO4,inactive
5,C[C@H]([C@H](O)CCC(C)(C)O)[C@H]1CC[C@@]2(O)C3=CC(=O)[C@@H]4C[C@@H](O)[C@@H](O)C[C@]4(C)[C@@H]3CC[C@]12C,inactive
6,CC=C(C)C(=O)O[C@H]1C(C)=C2[C@@H]3OC(=O)[C@@](C)(O)[C@@]3(O)[C@@H](OC(=O)CCC)C[C@](C)(OC(C)=O)[C@@H]2[C@@H]1OC(=O)CCCCCCC,66.2 nM (active)
7,COC1=CC(C)=C[C@@H](C)[C@@H](O)[C@@H](C)CC(C)=CC=C[C@H](OC)[C@H]([C@@H](C)[C@@H](O)[C@H](C)[C@@]2(O)C[C@@H](O)[C@H](C)[C@@H](C(C)C)O2)OC1=O,74.3 nM (active)
8,C[C@]12CCC(=O)C(O)=C1CC[C@@H]1[C@H]3CCC(=O)[C@@]3(C)CC[C@@H]12,inactive
9,C=CCON=C(C[C@H]1O[C@@H]2O[C@]3(C)CC[C@@H]4[C@H](C)CC[C@@H]([C@H]1C)[C@@]24OO3)[C@H]1O[C@@H]2O[C@]3(C)CC[C@H]4[C@H](C)CC[C@@H]([C@@H]1C)[C@@]24OO3,743 nM (active)
10,CC(=O)O[C@@]12CO[C@H]1C[C@H](O)[C@@]1(C)C(=O)[C@H](O)C3=C(C)[C@@H](O)C[C@@](O)([C@@H](OC(=O)c4ccccc4)[C@@H]21)C3(C)C,13200 nM (active)
11,CC(C)CC(N(C)C)C1(c2ccc(Cl)cc2)CCC1 (stereo not given),inactive
12,O=C(Oc1ccc([N+](=O)[O-])cc1)N1CCN(Cc2cccc(Oc3ccccc3)c2)CC1,inactive
13,C#CC1(O)CCC2C3CCC4=CC(=O)CCC4(C)C3CCC21C (stereo not given),inactive
14,CCNC(=O)C[C@@H]1N=C(c2ccc(Cl)cc2)c2cc(OC)ccc2-n2c(C)nnc21,9350 nM (active)
15,COC1=C[C@@H]2[C@@H]3Cc4ccc(OC)c(O)c4[C@]2(CCN3C)CC1=O,inactive
16,CCC1(c2ccc(N)cc2)CCC(=O)NC1=O (stereo not given),inactive
17,C[C@](O)(COc1ccc(C#N)cc1)C(=O)Nc1ccc(C#N)c(C(F)(F)F)c1,inactive
18,CCOP(=O)(OCC)C(C)NC(=O)N(CCCl)N=O (stereo not given),inactive
19,Cc1nc(-c2ccc(-c3ccc(C(=O)N4CCc5cc6c(cc54)C4(CCN(C)CC4)CO6)cc3)c(C)c2)no1,inactive
20,CC(C)C[C@H](CN)CC(=O)O,inactive

row,SMILES,Potency
1,CCCC(C)(COC(N)=O)COC(=O)NC(C)C (stereo not given),inactive
2,CC1=NN=C(c2ccc(N)cc2)c2cc3c(cc2C1)OCO3,inactive
3,CN[C@@H]1Cc2cccc3[nH]c(=O)n(c23)C1,inactive
4,CN1CCN(c2ccc([N+](=O)[O-])c3no[n+]([O-])c23)CC1,inactive
5,O=c1[nH]c2ccccc2n1C1CCN(Cc2ccc(-c3[nH]c4cc5ncnc5cc4nc3-c3ccccc3)cc2)CC1,inactive
6,C[C@]12COC(=O)C[C@@H]1CC[C@@H]1[C@H]2CC[C@@]2(C)[C@H]1CC[C@]2(C)O,inactive
7,Cc1[nH]nc2ccc(-c3cncc(OC[C@@H](N)Cc4c[nH]c5ccccc45)c3)cc12,743 nM (active)
8,Cc1cccc(C)c1NC(=O)CN1CCCC1=O,inactive
9,O=C(NCC1CCOCC1)c1cnc(Nc2ccc(Cl)cc2Cl)nc1C(F)(F)F,inactive
10,C=C[C@@H]1CN2CCC1C[C@@H]2[C@@H](O)c1ccnc2ccccc12 (stereo not given in full),inactive
11,CCCCCC[C@H]1C(=O)O[C@H](C)[C@H](NC(=O)c2cccc(NC=O)c2O)C(=O)O[C@@H](C)[C@@H]1OC(=O)CC(C)C,inactive
12,CC(C)(O)C=CC(=O)[C@](C)(O)[C@H]1[C@H](O)C[C@]2(C)[C@@H]3CC=C4[C@@H](C=C(O)C(=O)C4(C)C)[C@]3(C)C(=O)C[C@@]12C,166 nM (active)
13,O=S(=O)(F)Cc1ccccc1,inactive
14,CCOc1ccccc1-n1c(C(C)N2CCN(C(=O)COc3ccc(Cl)cc3)CC2)nc2ccccc2c1=O (stereo not given),2630 nM (active)
15,CN(C)CCc1ccc(O)cc1,inactive
16,CCNC(=O)CC1N=C(c2ccc(Cl)cc2)c2cc(OC)ccc2-n2c(C)nnc21 (stereo not given),inactive
17,CC(C)(C)c1cc(C=C(C#N)C#N)cc(Br)c1O,inactive
18,N[C@@H](Cc1ccc(N(CCCl)CCCl)cc1)C(=O)O,9350 nM (active)
19,CC(=Cc1csc(C)n1)[C@@H]1C[C@H]2O[C@]2(C)CCC[C@H](C)[C@@H](O)[C@@H](C)C(=O)C(C)(C)[C@@H](O)CC(=O)O1,inactive
20,COc1ccc2c(c1OC)CN1CCc3cc4c(cc3C1C2)OCO4 (stereo not given),1660 nM (active)
